Test results reported in PubChem BioAssay (NCATS).
Values joined by “and” are separate entries in the source; they are usually repeats but may differ in a detail not shown here. Identical values can stand only once. Results filed as inconclusive are left out. For part of these data: Results with a measured potency or affinity are listed apart. Active and inactive are the calls of the source. Unless noted, the rule behind the calls is not given here.

What was measured:
[1] = qHTS Assay for Identifying Gametocytocidal Compounds (AID 743244; active = well fitted curve in the direction sought with a large enough effect; an effect the other way counts as inactive or inconclusive; note: potency is the fitted concentration of half-maximal effect;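 for max response: % is set by controls: 0 for no effect and ±100 for the full control effect; actives lower the fluorescent signal which means gametocytes are killed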); details: P. falciparum 3D7 stage III-V gametocytes, alamarBlue, 72 h; max response: stronger effect = lower value
Summary of the method: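 Fluorescence at Ex 525/Em 598 nm, recorded 24 h after alamarBlue addition, reports residual metabolic activity of 3D7 gametocytes (stages III–V) following 72 h compound exposure at 37 °C, 5% CO2.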

[2] = Ebola virus entry assay, green fluorescence channel
[3] = Ebola virus entry assay, blue channel fluorescence
[4] = Ebola virus entry assay, ratio channel
[5] = Ebola virus entry assay, reporter ratio channel; AC50: Channel type: primary unless noted; outcome: Channel type: primary unless noted
[6] = qHTS profiling for inhibitors of Plasmodium falciparum (3D7) proliferation (AID 743322);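 note: infected erythrocytes exposed to compound for 72 h before lysis; 100% = DMSO vehicle wells and 0% = 0.29 µM artemisinin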; details: P. falciparum 3D7 proliferation; at 28.7 µM (top of the series)
Summary of the method: (§1)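 Parasite DNA was quantified by SYBR Green I fluorescence (ex 485, em 535 nm) after overnight lysis in saponin/Triton buffer at room temperature. Cultures at 0.3% parasitemia and 2.5% hematocrit were first exposed to compound for 72 h at 37 C; signals were normalised to artemisinin (0.29 uM) and vehicle wells.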

[7] = qHTS profiling for inhibitors of Plasmodium falciparum (DD2) proliferation (AID 743323); details: lower = more inhibition; at 28.7 µM (top of the series)
Summary of the method: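 SYBR Green fluorescence (ex 485, em 535 nm) of lysed cultures gives parasite DNA content; wells normalized to artemisinin (0.29 uM) and DMSO controls. Infected red cells: 0.3% parasitemia, 2.5% hematocrit, 72 h, 37 C.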

[8] = qHTS profiling for inhibitors of Plasmodium falciparum (HB3) proliferation (AID 743324; active = well fitted curve in the direction sought with a large enough effect; an effect the other way counts as inactive or inconclusive;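 note: 100% = DMSO vehicle wells and 0% = artemisinin-treated control wells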); details: Plasmodium falciparum HB3 blood-stage proliferation; at 28.7 µM (top of the series)
Summary of the method: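 SYBR Green fluorescence (485 ex/535 em) of lysed cultures, incubated overnight at room temperature in the dark, quantifies parasite DNA. Infected erythrocytes at 0.3% parasitemia and 2.5% hematocrit were exposed 72 h; values normalized to DMSO and 0.29 uM artemisinin controls.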

[9] = qHTS profiling of the MIPE4 collection as inhibitors of Plasmodium falciparum (3D7) proliferation (AID 743344);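 note: scaled between DMSO vehicle wells and 0.29 µM artemisinin as full inhibition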; details: P. falciparum 3D7 in erythrocytes, SYBR Green DNA fluorescence, 72 h; at 28.5 µM (top of the series) unless noted
Summary of the method: as §1

[10] = qHTS profiling of the MIPE4 collection as inhibitors of Plasmodium falciparum (DD2) proliferation (AID 743345); details: P. falciparum Dd2 in erythrocytes, SYBR Green DNA, 72 h; at 28.5 µM (top of the series) unless noted
Summary of the method: as §1

[11] = qHTS profiling of the MIPE4 collection as inhibitors of Plasmodium falciparum (DD2) proliferation (Rep 2) (AID 743346); details: P. falciparum Dd2 in erythrocytes, SYBR Green DNA, 72 h; at 28.5 µM (top of the series) unless noted
Summary of the method: as §1

[12] = qHTS profiling of the MIPE4 collection as inhibitors of Plasmodium falciparum (HB3) proliferation (AID 743347);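 note: plate controls were DMSO vehicle wells for no effect and artemisinin wells for full effect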; details: P. falciparum HB3 in erythrocytes, SYBR Green DNA, 72 h; at 28.5 µM (top of the series) unless noted
Summary of the method: as §1
Throughout, for efficacy: 0% is about no effect.

Row | SMILES | max response [1] | efficacy [2] | AC50 [3] | outcome [4] | AC50 [5] | remaining parasite growth % (stronger effect = lower value) [6] | activity, percent of control [7] | remaining proliferation (% of control), lower = more inhibition [8] | parasite growth, % of DMSO control [9] | parasite growth remaining, % of DMSO control (lower = more inhibition) [10] | parasite growth, % of control (lower = inhibition) [11] | growth, % of control [12] | AC50 [4] | Potency [1]
1 | Cc1cc2c(C(C)C)c(O)c(O)c(C=O)c2c(O)c1-c1c(C)cc2c(C(C)C)c(O)c(O)c(C=O)c2c1O | 0.673% (inactive) | 104% (inactive) | 39.8 µM (active) | inactive | 39.8 µM (active) |  |  |  |  |  |  |  |  | 
2 | Cc1sc2c(c1C)C(c1ccc(Cl)cc1)=N[C@@H](CC(=O)OC(C)(C)C)c1nnc(C)n1-2 | -19.5% (inactive) |  |  |  |  | 4.84% | 14.6% | -1.43% | 16.3% | 24.4% | 29.2% | 12.7% |  | 
3 | Fc1ccc(C(OCCN2CCN(CCCc3ccccc3)CC2)c2ccc(F)cc2)cc1 |  | -187% (inactive) | 3.98 µM (active) |  | 2.82 µM (active) |  |  |  | 5.99% | 9.78% | 10.9% | 86.1% | 2.82 µM (active) | 
4 | CC(CCc1ccccc1)NC(C)C(O)c1ccc(O)cc1 (configuration not stated) | 2.74% (inactive) and 19.3% (inactive) | 36.4% (inactive) | 35.5 µM (active) |  | 35.5 µM (active) |  |  |  |  |  |  |  | 35.5 µM (active) | 
5 | CC1=C2C[C@@H]3[C@@H](CC=C4C[C@@H](O)CC[C@@]43C)[C@@H]2CC[C@]12O[C@H]1C[C@H](C)CN[C@H]1[C@H]2C |  |  |  |  |  | 66.1% | 39% | 5.81% | 61.1% | 16.2% | 33.5% | 71.2% |  | 23.5 µM (active)
6 | CNC(=O)c1ccc(N2C(=S)N(c3ccc(C#N)c(C(F)(F)F)c3)C(=O)C23CCC3)cc1F | -1.03% (inactive) |  |  |  |  | 74.2% | 76.1% | 43.8% | 36.9% | 81.7% | 45.4% | 69.7% |  | 
